The test system of test [1] is CRL-7250. Nature of the test: Cytotoxic Profiling of Annotated Libraries Using Quantitative High-Throughput Screening (AID 1296008). Also: nearly all actives have a fitted effect of over 60% in size. The note with it: Five cell lines viability, CellTiter-Glo ATP luminescence, 48-72 h; max response: hits give low values. In a few lines: (§1)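 Compounds were pin-transferred onto cells and incubated 48 or 72 hr at 37 degree Celsius, 95% humidity. CellTiter-Glo was added, plates sat 10 min at room temperature, then ATP-coupled luminescence was imaged as the viability read-out.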
In general terms: ATP-based viability assays read luminescence as a measure of living cells.

The subject of test [2] is HEK293. The description is as above. The note with it: Five cell lines viability, CellTiter-Glo ATP luminescence, 48-72 h; max response: hits give low values. The gist of the method: as §1

Records with an inconclusive call do not appear. Unmarked numbers belong to inactive results. Active and inactive are the calls of the source. Calls follow the shape of the dose curve; as a rule, active = well fitted inhibition curve with a large enough effect; inconclusive = small, poorly fitted or top-dose-only effect; inactive = flat fitted curve, though single readings scatter.
% is scaled to controls: 0 for no effect and ±100 for the full control effect; potency is read from the fitted curve at half-maximal effect.

For the molecule `C[C@@H]1O[C@@H](O[C@H]2[C@H](O[C@H]3[C@H](O)[C@@H](C(=O)O)O[C@@H](O[C@H]4CC[C@@]5(C)C(CC[C@]6(C)C5CC[C@]57OC[C@@]8(CCC(C)(C)CC85)[C@H](O)C[C@]76C)C4(C)C)[C@@H]3O[C@@H]3O[C@H](CO)[C@@H](O[C@@H]4OC[C@@H](O)[C@H](O)[C@H]4O)[C@H](O)[C@H]3O)O[C@H](CO)[C@H](O)[C@@H]2O)[C@H](O)[C@H](O)[C@H]1O` (stereo not given in full), the max response is -4.31% in test [1] and -0.169% in test [2].
`C=C1C[C@]23C[C@H]1[C@@H](O)C[C@H]2[C@@]12C=C[C@H](O)[C@@](C)(C(=O)O1)[C@H]2[C@@H]3C(=O)O`: the max response in test [1] was 0.0204%; in test [2], -1.36%.
Consider `CC(=O)C1=C(C)N(c2cccc(C(F)(F)F)c2)C(=O)N[C@H]1c1ccc(C#N)nc1`, for which the max response in test [1] is 2.3%; in test [2], -4.03%.
Turning to `C=CC(C)(CC/C=C(\C)C(=O)OC)OC1OC(COC(=O)CC(C)(O)CC(=O)O)C(OC2OC(CO)C(O)C(O)C2O)C(O)C1O` (stereo not given), the result in test [1] was inactive. Also, in test [2], the max response is -1.61%.
Turning to `C#CCN(Cc1cc2c(=O)[nH]c(C)nc2cc1Br)c1ccc(C(=O)NCc2cccnc2)cc1`, the Potency is 51.7 nM (active) in test [1] and 4.6 nM (active) in test [2].
`CC1CC2OC3(OC2C(C)(C)O)C1C1(C)CCC24CC25CCC(O[C@@H]2OC[C@@H](O)[C@H](O)[C@H]2O)C(C)(C)C5CC=C4C1(C)C3O` (stereo not given in full): the max response in test [1] is -7.03%. In addition, the result in test [2] was inactive.
Regarding `CC(C)(O)/C=C/C1=CC(=O)[C@@](C)(O)C[C@H]1O`, the max response in test [1] was -5.51%; in test [2] it was -6.16%.
The matching figures for `C=C1C(OC(=O)/C(C)=C\C)[C@@]23CCC4[C@@](C)(CCC[C@@]4(C)C(=O)O)C2CC[C@H]1C3OC(C)=O` (stereo not given in full): -2.82% and -4.19%.
For the molecule `CC1OC(O[C@H]2CC[C@@]3(C)C(CC[C@]4(C)C3CC=C3C5CC(C)(C)CC[C@]5(C(=O)OC5OC(CO)C(OC6OC(COC7OCC(O)C(O)C7O)C(O)C(O)C6O)C(O)C5O)CC[C@]34C)C2(C)C)C(O)C(O)C1OC1OCC(OC2OCC(O)C(O)C2O)C(O)C1O` (stereo not given in full), the max response in test [1] is -5.53%; in test [2], 1.98%.
The corresponding values for `C/C=C(\C)C(=O)O[C@@H]1CC2[C@@H](CC=C3C[C@@H](O[C@H]4C[C@H](OC)[C@H](O[C@H]5C[C@H](OC)[C@H](O[C@@H]6O[C@H](C)[C@@H](O[C@H]7C[C@H](OC)[C@H](O[C@@H]8O[C@H](CO)[C@@H](O)[C@H](O)[C@H]8O)[C@@H](C)O7)[C@H](OC)[C@H]6O)[C@@H](C)O5)[C@@H](C)O4)CC[C@@]32C)[C@@]2(O)CC[C@H](C(C)=O)[C@@]12C` (stereo not given in full) are 3.18% and -3.44%.
The corresponding values for `CC(=O)OC[C@]12[C@H](OC(C)=O)C(=O)[C@@H]3[C@@H](OC(C)=O)[C@@]14O[C@@]3(C)COC(=O)c1cccnc1[C@@H](C)[C@H](C)C(=O)O[C@@H]([C@H](O)[C@@H]2OC(C)=O)[C@]4(C)O` are 0.341% and -0.596%.
On to `C/C1=C\CCC(C)CCO[C@@H]2O[C@H](CO[C@@H]3OC[C@H](O)[C@H](O)[C@H]3OC1=O)[C@@H](O)[C@H](O)[C@H]2O` (stereo not given in full), for which the max response in test [1] was -2.22%; in test [2], 2.77%.
Consider `Nc1ncnc2c1ncn2CCNCCCCCO`, for which the result in test [1] was inactive. Further, the max response in test [2] was 4.45%.
The corresponding values for `COc1ncc2cc(C(=O)Nc3cc(C(=O)NCc4cccc(Cl)c4)ccc3Cl)c(=O)[nH]c2n1` are “inactive” and -14.6%.
The corresponding values for `O=C(O)c1ccc(OC2OC(CO)C(O)C(O)C2O)cc1` (stereo not given) are “inactive” and -2.82%.
On to `C=C[C@H]1C(O[C@@H]2O[C@H](CO)[C@@H](O)[C@H](O)[C@H]2O)OC=C2C(=O)N3CCc4c([nH]c5ccccc45)C3CC21` (stereo not given in full), for which the molecule was called inactive in test [1] and in test [2].
With `CC(/C=C/C1=CC2=CC(=O)C(C)(O)C(O)C2=CO1)=C\C(C)CCO` (stereo not given), the max response in test [1] was -1.14%; in test [2], -3.02%.
The matching figures for `CS(=O)(=O)N(CC(=O)NCC1CC1)c1cc(C(F)(F)F)ccc1Cl`: -0.912% and 0.809%.
The corresponding values for `C=C(CO)C12OC1C1(C)C(=CC2=O)C(O)C(O)CC1C` (stereo not given) are -0.172% and -0.602%.
As for `C/C1=C\[C@H]2OC(=O)[C@@H](C)[C@@H]2CC/C(C(=O)O)=C/CC1`, the figures for the max response in test [1] and in test [2] were -1.29% and -16.7%, respectively.

(Values after PubChem BioAssay (NCATS).)
